{
  "source": "PubChem BioAssay",
  "note": "A number with no mark means an inactive call. No rule for the calls is given here.",
  "data": [
    {"molecular_target": "L-lactate dehydrogenase (Plasmodium falciparum (isolate CDC / Honduras)) (UniProt Q27743)", "sequence (Q27743 whole entry, looked up)": "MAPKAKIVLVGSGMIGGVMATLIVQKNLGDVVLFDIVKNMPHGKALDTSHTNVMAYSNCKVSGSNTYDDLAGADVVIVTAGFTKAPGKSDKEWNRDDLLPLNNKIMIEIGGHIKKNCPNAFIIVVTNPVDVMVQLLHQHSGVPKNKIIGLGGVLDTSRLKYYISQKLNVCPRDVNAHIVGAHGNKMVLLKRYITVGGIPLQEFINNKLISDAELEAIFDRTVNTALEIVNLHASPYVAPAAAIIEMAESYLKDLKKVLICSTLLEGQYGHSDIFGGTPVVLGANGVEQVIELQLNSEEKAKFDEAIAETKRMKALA", "assay": "PfLDH activity inhibition – cell lysate, 3D7 strain, counter-screen for P. falciparum growth inhibition project (AID 2304);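 also: 0% = vehicle and 100% = reference inhibitor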", "settings": "P. falciparum 3D7 crude extract, LDH APAD/NBT absorbance; at 2 µM; stronger effect = higher value", "units": {"inhibition": "%"}, "values": [
      {"smiles": "CN1CCN(Cc2cccc(-c3ccc4c(Nc5cc(O)c(Cl)cc5F)ccnc4c3)c2)CC1", "inhibition": 4},
      {"smiles": "COc1c(CN2CCOCC2)cccc1-c1cc2c(-c3ccc(C(=O)O)c(C(C)C)c3)ccnc2[nH]1", "inhibition": -3},
      {"smiles": "CC(=O)Nc1cccc(Nc2nccc(Nc3ccc(Oc4ccccc4)cc3)n2)c1", "inhibition": -6},
      {"smiles": "C#CCNC(=O)c1ccc(-c2ccnc(Nc3cccc(CCCN4CCOCC4)c3)n2)s1", "inhibition": -4},
      {"smiles": "CN(c1ccc2c(c1)nc(NCc1ccccc1)n2C)c1ccnc(Nc2ccc(CS(C)(=O)=O)cc2)n1", "inhibition": 4},
      {"smiles": "CN(C)CC(O)COc1ccc(Nc2ncc([N+](=O)[O-])c(Nc3ccccc3O)n2)cc1", "note": "(centres undefined)", "inhibition": -4},
      {"smiles": "N=C(N)c1ccc(Nc2nc(Nc3ccc(-c4ccccc4)cc3)ncc2[N+](=O)[O-])cc1", "inhibition": -3},
      {"smiles": "CC(=O)c1ccc(NC(=O)Nc2ccc(N(C)c3ccnc(Nc4cccc(CS(C)(=O)=O)c4)n3)cc2)cc1", "inhibition": -1},
      {"smiles": "N#Cc1cnc(Nc2ccc(Oc3ccccc3)cc2)nc1Nc1cccc(S(N)(=O)=O)c1", "inhibition": 3},
      {"smiles": "Cc1ccc(Nc2nc3cc(Nc4ccnc(Nc5cccc(CS(C)(=O)=O)c5)n4)ccc3o2)cc1", "inhibition": 4},
      {"smiles": "O=C(O)c1cccnc1Sc1ccc(Cl)cc1", "inhibition": 3},
      {"smiles": "CC(=O)Nc1nc(C)c(-c2csc(Nc3ccc(Cl)cc3)n2)s1", "inhibition": 0},
      {"smiles": "COc1cccc(Nc2nccc(-c3c(-c4cccc(NC(=O)c5c(F)cccc5F)c4)nn4ccccc34)n2)c1", "inhibition": -2},
      {"smiles": "CN(c1ccc(NC(=O)Nc2cc(C(F)(F)F)ccc2F)cc1)c1ccnc(NCCN2CCOCC2)n1", "inhibition": -2},
      {"smiles": "COc1cccc(-n2ncc3c(N/N=C/c4ccc(CN(C)CCN(C)C)cc4)ncnc32)c1", "inhibition": -2},
      {"smiles": "Nc1ncc(-c2cccc(F)c2)cc1-c1nc2ccc(F)cc2[nH]1", "inhibition": -3},
      {"smiles": "CS(=O)(=O)Cc1cccc(Nc2ncc(Cl)c(Nc3cccnc3C(N)=O)n2)c1", "inhibition": -3},
      {"smiles": "COc1c(CN2CCCC2)cccc1-c1cc2c(-c3ccc(C(=O)O)c(C(C)C)c3)ccnc2[nH]1", "inhibition": -1},
      {"smiles": "CN(c1ccc(NC(=O)Nc2cccc(Cl)c2)cc1)c1ccnc(N)n1", "inhibition": -1},
      {"smiles": "CC(=O)Nc1ccc(Nc2ncc([N+](=O)[O-])c(Nc3ccccc3C(N)=O)n2)cc1", "inhibition": 2},
      {"smiles": "CN(c1ccc2c(c1)nc(NCc1ccc(F)cc1)n2C)c1ccnc(Nc2ccc(CS(C)(=O)=O)cc2)n1", "inhibition": 7},
      {"smiles": "CCN(CC)CCCNc1nccc(N(C)c2ccc(NC(=O)Nc3cc(C(F)(F)F)ccc3F)cc2)n1", "inhibition": -6},
      {"smiles": "NS(=O)(=O)c1cccc(Nc2nccc(-c3cnn4ncccc34)n2)c1", "inhibition": 0},
      {"smiles": "CN1CCC(NC(=O)c2cccc(Nc3cc(Nc4cccc(Br)c4)ncn3)c2)CC1", "inhibition": 1},
      {"smiles": "CCN(CC)CCNC(=O)c1ccc(Nc2ncc([N+](=O)[O-])c(Nc3ccccc3OC)n2)cc1", "inhibition": -6},
      {"smiles": "O=C(Cc1ccc(Nc2nccc(Nc3cccc4[nH]ncc34)n2)cc1)Nc1ccc(C(F)(F)F)cc1", "inhibition": -6},
      {"smiles": "Cc1ccc(S(=O)(=O)Nc2ccc(Nc3nccc(Nc4cccc5[nH]ncc45)n3)cc2)cc1", "inhibition": 6},
      {"smiles": "Oc1cc(-c2nc(-c3ccccc3)[nH]c2-c2ccncc2)ccc1Cl", "inhibition": -6},
      {"smiles": "CN(c1ccc(NC(=O)Nc2cc(C(C)(C)C)on2)cc1)c1ccnc(NCCN2CCOCC2)n1", "inhibition": -5},
      {"smiles": "COc1ccc(-c2cnn3ccc(Nc4cc(OC)c(OC)c(OC)c4)nc23)cc1OC", "inhibition": -4},
      {"smiles": "O=C(NCCN1CCCCC1)c1cccc(Nc2nccc(Nc3ccc(Oc4ccccc4)cc3)n2)c1", "inhibition": -2},
      {"smiles": "O=c1[nH]ccc2nc(N[C@@H]3CCNC3)nc(Nc3ccc4c(c3)S(=O)(=O)CC4)c12", "inhibition": -2},
      {"smiles": "Cc1cc(Nc2nc(Nc3cccc(Cl)c3)nc3ccccc23)n[nH]1", "inhibition": -2},
      {"smiles": "C(=N\\Nc1nccc2sc(-c3ccccc3)cc12)/c1cccnc1", "inhibition": 8},
      {"smiles": "Cn1nc(-c2ccc(NC(=O)Nc3ccc4ccccc4c3)c(F)c2)c2cnc(NCCN3CCOCC3)nc21", "inhibition": 1},
      {"smiles": "Cn1cnc2c(Nc3ccncc3)nc(-c3ccc4c(c3)OCO4)nc21", "inhibition": -1},
      {"smiles": "Cc1ccc(O)cc1Nc1ccnc2cc(-c3cccc(CNCCS(C)(=O)=O)c3)ccc12", "inhibition": 2},
      {"smiles": "Fc1cc(Cl)ccc1Nc1ccnc2cc(-c3ccc(CNCCN4CCOCC4)o3)ccc12", "inhibition": -2},
      {"smiles": "N=C(N)c1ccc(Nc2nccc(Nc3nc(-c4ccccc4)cs3)n2)cc1", "inhibition": -8}
    ]}
  ]
}
